Reference: the supplement of paper PMC11417369
In all, about 25,000 sequences were measured (“ln(normalized median fluorescence intensity)”: median about 9.3, highest 2% from about 10 on). The sample holds the highest values, similar sequences and a random draw of the others, so the mix is not that of the screen.

test system: PF3D7_0420300 AP2 domain 1 (GST-tagged); assay: gcPBM binding intensity (ln(normalized median fluorescence intensity)); higher = stronger DNA binding
Method in brief: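 The highest Masliner-normalised natural-log median intensity across replicate spots of either probe orientation is reported as binding intensity. GST-tagged P. falciparum DNA-binding domains expressed in E. coli were applied for 1 h to an Agilent 4 × 180k array of primer-extended double-stranded 36-bp intergenic genomic probes plus negative controls, and bound protein was detected with Alexa488 anti-GST antibody and scanned at 488 nm.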

| Sequence | gcPBM binding intensity (ln) |
| --- | --- |
| ATAATTTGGAAACACACACACACACCCACATATATA [CACACA_site2286] | 10.3 |
| TATAAAATGACTATATATAATATTAAAAAAAAAAAA [TGCATGCA_negctrl_site387] | 9.11 |
| ATATAAGTATATCTATGTACATACAATATAAATGTA [XGTACX_site2153] | 9.09 |
| AGAATAAAAAGGAACACACACACACGCATATAAATA [CACACA_site7659] | 10.3 |
| TTTTTGCAAAAAGAAATAATTTTATTTTAGTTCGGA [CACACA_negctrl_site1718] | 8.78 |
| AGGATATATAATTAAGTGCATTAATTCAAAATAAAA [GTGCAC_site9702] | 9.17 |
| AAATATAATAAAATGACACACGCATATATATATATA [CACACA_site8900] | 9.38 |
| TATATATATACCAACACACATACATATATATATATA [CACACA_site1795] | 9.46 |
| AAAAAAAAAAAAAAATGTACATTATACACATTATAT [XGTACX_site6824] | 9.28 |
| ATAAAAAAAAGACACACACACATATATATATATATA [CACACA_site3073] | 9.67 |
| CACATACAGATATATACACACAAATATATATACTCA [CACACA_site4591] | 9.76 |
| TTTTTTTTCTATGTGGTGCACATTATTTTTTTTTTT | 9.41 |
| AATATAAATAAAAACACACACAATGGTACAGATATA [CACACA_site5930] | 10.1 |
| TTTTTATGAATTCTTTTGTTAATAATAATATGTTGT [TGCATGCA_negctrl_site198] | 9.19 |
| ATCTTATATTATCACACACACACGCACAAAACAGAA [CACACA_site1463] | 10.1 |
| ATTATAAGAAGGGGGGGTACATAAATATAAATGTAT [XGTACX_site5624] | 10.3 |
| TATAAATAAATATACACACACACATATAAATATGTA [CACACA_site6504] | 10.1 |
| TATTTATAATTATAATAATATATATATATATATATA [TGCATGCA_negctrl_site173] | 8.83 |
| ATATAATATATATATAAACACACAAAAAAAATTATA [CACACA_site8434] | 9.63 |
| TAAATATATAAATACACACAAACATACATATATATA [CACACA_site4050] | 9.88 |
| CATAAATACATACATACACACATATATATATATATA [CACACA_site2106] | 9.5 |
| CATATAAAAATATGCACACACAGGAATACAAACATA [CACACA_site684] | 10.2 |
| TATATATATATATATACATGCATACATATACATACA [TGCATGCA_site897] | 9.14 |

| Sequence | gcPBM binding intensity (ln) |
| --- | --- |
| ATTATGTGCCAATACACACACACATATATATATATA [CACACA_site468] | 9.9 |
| TATATTAACAAAATGGTGCAATAATTTCTATATTGT [GTGCAC_site9430] | 9.21 |
| CACAAACAAAAACACACACACACACCCACAAAAATG [CACACA_site2429] | 10.1 |
| AAAAAAAAAAAAAAGGTGCATACTTTGAATTAATAT [GTGCAC_site9401] | 9.2 |
| AATAATAGAAGCACCCACCCACCACCACCCACACAT [CACACA_negctrl_site1033] | 11.1 |
| TTCAAAATAAAAAATTCACACACATATATATATATA [CACACA_site8653] | 9.33 |
| TATTAATATATAGTAGTGCAATAAAGATATACTGAA | 9.39 |
| GATAAATTAAAACACACACACATATATATATATATA [CACACA_site3962] | 9.67 |
| ATAATATATATATAAACACACAAAAAAAATTATATA [CACACA_site1534] | 9.74 |
| ATATAATGATGGAAAAGAAAAGAAATAAAAAAAAAA [CACACA_negctrl_site1170] | 9.21 |
| TTACAAATAATTTGTTGTACGCTTTTTTTCTTTTTT [XGTACX_site7199] | 9.48 |
| TGAATTCGTCAAAAGCGTACATATAATATCTTCTTG [XGTACX_site8842] | 9.19 |
| TTATAAAAAAAAATAACACACAGACATAAGAATAAA [CACACA_site9383] | 9.95 |
| AATACACCCAGACACACACACAAAAAAAAAAAAAAA [CACACA_site513] | 9.51 |
| ATAAAACAAAGACACACACACATACACAAAAAAAAA [CACACA_site7752] | 10.2 |
| ATATATATATATATATATATATATATATATTATATA [XGTACX_negctrl_site48] | 8.89 |
| TTTATGGATGTGTATGCATGCCTAAATAAATATATG [TGCATGCA_site916] | 9.1 |
| TAAAAAAAAAAAAATACACACACACCGATATATATA [CACACA_site8498] | 10.2 |
| TATGTATAATTATTTTGTACTTATTAAATTTTTTTT [XGTACX_site5413] | 9.18 |
| AATGACAACCTTGTCACACATATATATATATATATA [CACACA_site5977] | 9.17 |
| AATATTATAATATAAACACACAAAATTCAATTATAT [CACACA_site3789] | 9.69 |
| ACATATTCATATGGAAGTACGATAATGTAGTCATAT [XGTACX_site7080] | 9.37 |
